# The whole screen tested about 5,500 compounds, of which about 2,000 (36%) were called active. About 18% were inconclusive and are not listed. Some of the results follow. Unmarked numbers belong to inactive results. Cut-off read from the data, not from the text of the source: active = normalized growth mostly below about 0.91 (no sharp cut-off); inconclusive = no clear call, values can overlap the other calls; inactive = mostly above about 0.92.
# Assay: chemical genetic growth profiling, strain panel (AID 1159580);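 note: tested at 20 µM; growth read once vehicle control cultures reached saturation at 30 °C; 1 = growth at the plate median or of vehicle wells; lower values mean less growth of the strain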
# Details: growth OD
compound,measurement,setting,value
COc1c2ccoc2cc2oc(C)cc(=O)c12,normalized growth,"S. cerevisiae deletion strains, locus YKL009W, strain mrt4, active compounds read low",0.965
same,normalized growth,"S. cerevisiae deletion strains, locus YKL068W, active compounds read low",0.982
same,normalized growth,"S. cerevisiae deletion strains, locus YKL085W, strain MDH1 (second series), active compounds read low",0.974
same,normalized growth,"S. cerevisiae deletion strains, locus YKL085W, strain MDH1, active compounds read low",0.974
same,normalized growth,"S. cerevisiae deletion strains, locus YKL160W, strain elf1, active compounds read low",0.993
same,normalized growth,"S. cerevisiae deletion strains, locus YKL190W, strain CNB1, active compounds read low",0.978
same,normalized growth,"S. cerevisiae deletion strains, locus YKR001C, strain vps1, active compounds read low",0.961
same,normalized growth,"S. cerevisiae deletion strains, locus YKR026C, strain gcn3, active compounds read low",0.982
same,normalized growth,"S. cerevisiae deletion strains, locus YKR091W, strain srl3, active compounds read low",0.998
same,normalized growth,"S. cerevisiae deletion strains, locus YLL001W, strain dnm1, active compounds read low",0.998
same,normalized growth,"S. cerevisiae deletion strains, locus YLL026W, active compounds read low",0.992
same,normalized growth,"S. cerevisiae deletion strains, locus YLL041C, strain sdh2, active compounds read low",1.01
same,normalized growth,"S. cerevisiae deletion strains, locus YLR027C, strain aat2, active compounds read low",0.997
same,normalized growth,"S. cerevisiae deletion strains, locus YLR039C, strain RIC1, active compounds read low",0.968
same,normalized growth,"S. cerevisiae deletion strains, locus YLR058C, strain SHM2, active compounds read low",0.936
same,normalized growth,"S. cerevisiae deletion strains, locus YLR102C, strain apc9, active compounds read low",0.992
same,normalized growth,"S. cerevisiae deletion strains, locus YLR113W, strain HOG1, active compounds read low",1.1
same,normalized growth,"S. cerevisiae deletion strains, locus YLR221C, strain rsa3, active compounds read low",0.987
same,normalized growth,"S. cerevisiae deletion strains, locus YLR258W, strain gsy2, active compounds read low",0.987
same,normalized growth,"S. cerevisiae deletion strains, locus YLR262C, strain YPT6 (second series), active compounds read low",1.03
same,normalized growth,"S. cerevisiae deletion strains, locus YLR262C, strain YPT6, active compounds read low",0.92
same,normalized growth,"S. cerevisiae deletion strains, locus YLR268W, strain sec22, active compounds read low",1.02
same,normalized growth,"S. cerevisiae deletion strains, locus YLR320W, strain mms22, active compounds read low",0.993
same,normalized growth,"S. cerevisiae deletion strains, locus YLR330W, strain CHS5, active compounds read low",0.986
same,normalized growth,"S. cerevisiae deletion strains, locus YLR342W, strain FKS1 (second series), active compounds read low",1.01
same,normalized growth,"S. cerevisiae deletion strains, locus YLR342W, strain FKS1, active compounds read low",0.984
same,normalized growth,"S. cerevisiae deletion strains, locus YLR357W, strain rsc2, active compounds read low",0.98
same,normalized growth,"S. cerevisiae deletion strains, locus YLR370C, strain arc18, active compounds read low",0.992
same,normalized growth,"S. cerevisiae deletion strains, locus YLR371W, strain rom2, active compounds read low",0.986
same,normalized growth,"S. cerevisiae deletion strains, locus YLR384C, strain iki3, active compounds read low",1
same,normalized growth,"S. cerevisiae deletion strains, locus YLR418C, strain cdc73, active compounds read low",0.835 (active)
same,normalized growth,"S. cerevisiae deletion strains, locus YML016C, strain PPZ1, active compounds read low",0.977
same,normalized growth,"S. cerevisiae deletion strains, locus YML032C, strain rad52, active compounds read low",0.912
same,normalized growth,"S. cerevisiae deletion strains, locus YML120C, strain ndi1, active compounds read low",1.02
same,normalized growth,"S. cerevisiae deletion strains, locus YML124C, strain tub3, active compounds read low",0.99
same,normalized growth,"S. cerevisiae deletion strains, locus YMR058W, strain fet3, active compounds read low",1
same,normalized growth,"S. cerevisiae deletion strains, locus YMR078C, strain ctf18, active compounds read low",0.977
same,normalized growth,"S. cerevisiae deletion strains, locus YMR125W, strain sto1, active compounds read low",0.997
same,normalized growth,"S. cerevisiae deletion strains, locus YMR129W, active compounds read low",0.999
same,normalized growth,"S. cerevisiae deletion strains, locus YMR205C, strain PFK2, active compounds read low",1.01
same,normalized growth,"S. cerevisiae deletion strains, locus YMR223W, strain ubp8, active compounds read low",0.956
same,normalized growth,"S. cerevisiae deletion strains, locus YMR231W, strain pep5, active compounds read low",1.01
same,normalized growth,"S. cerevisiae deletion strains, locus YMR307W, strain GAS1, active compounds read low",0.961
same,normalized growth,"S. cerevisiae deletion strains, locus YNL067W, strain RPL9B, active compounds read low",0.96
same,normalized growth,"S. cerevisiae deletion strains, locus YNL071W, strain lat1, active compounds read low",0.993
same,normalized growth,"S. cerevisiae deletion strains, locus YNL128W, strain TEP1, active compounds read low",0.943
same,normalized growth,"S. cerevisiae deletion strains, locus YNL153C, strain GIM3, active compounds read low",0.93
same,normalized growth,"S. cerevisiae deletion strains, locus YNL183C, strain NPR1, active compounds read low",0.983
same,normalized growth,"S. cerevisiae deletion strains, locus YNL209W, strain ssb2, active compounds read low",0.983
same,normalized growth,"S. cerevisiae deletion strains, locus YNL233W, strain BNI4, active compounds read low",0.924
same,normalized growth,"S. cerevisiae deletion strains, locus YNL248C, strain rpa49, active compounds read low",1
same,normalized growth,"S. cerevisiae deletion strains, locus YNL250W, strain rad50, active compounds read low",0.987
same,normalized growth,"S. cerevisiae deletion strains, locus YNL271C, strain bni1, active compounds read low",0.986
same,normalized growth,"S. cerevisiae deletion strains, locus YNL298W, strain CLA4, active compounds read low",0.975
same,normalized growth,"S. cerevisiae deletion strains, locus YNL307C, strain MCK1, active compounds read low",0.991
same,normalized growth,"S. cerevisiae deletion strains, locus YNL322C, strain KRE1 (second series), active compounds read low",0.984
same,normalized growth,"S. cerevisiae deletion strains, locus YNL322C, strain KRE1, active compounds read low",0.976
same,normalized growth,"S. cerevisiae deletion strains, locus YNR049C, strain mso1, active compounds read low",0.993
same,normalized growth,"S. cerevisiae deletion strains, locus YNR052C, strain pop2, active compounds read low",0.977
same,normalized growth,"S. cerevisiae deletion strains, locus YOL006C, strain TOP1, active compounds read low",0.946
same,normalized growth,"S. cerevisiae deletion strains, locus YOL012C, strain htz1",1.83
same,normalized growth,"S. cerevisiae deletion strains, locus YOL147C, strain pex11, active compounds read low",0.984
same,normalized growth,"S. cerevisiae deletion strains, locus YOR001W, strain rrp6, active compounds read low",0.982
same,normalized growth,"S. cerevisiae deletion strains, locus YOR061W, strain CKA2, active compounds read low",0.959
same,normalized growth,"S. cerevisiae deletion strains, locus YOR069W, strain VPS5, active compounds read low",0.993
same,normalized growth,"S. cerevisiae deletion strains, locus YOR070C, strain gyp1, active compounds read low",0.984
same,normalized growth,"S. cerevisiae deletion strains, locus YOR080W, strain dia2, active compounds read low",1.02
same,normalized growth,"S. cerevisiae deletion strains, locus YOR083W, strain WHI5, active compounds read low",0.994
same,normalized growth,"S. cerevisiae deletion strains, locus YOR106W, strain vam3, active compounds read low",0.994
same,normalized growth,"S. cerevisiae deletion strains, locus YOR136W, strain idh2, active compounds read low",0.996
same,normalized growth,"S. cerevisiae deletion strains, locus YOR144C, strain elg1, active compounds read low",0.989
same,normalized growth,"S. cerevisiae deletion strains, locus YOR184W, strain ser1, active compounds read low",0.967
same,normalized growth,"S. cerevisiae deletion strains, locus YOR231W, strain MKK1, active compounds read low",1.07
same,normalized growth,"S. cerevisiae deletion strains, locus YOR265W, strain rbl2, active compounds read low",1
same,normalized growth,"S. cerevisiae deletion strains, locus YOR270C, strain vph1, active compounds read low",0.997
same,normalized growth,"S. cerevisiae deletion strains, locus YOR290C, strain snf2, active compounds read low",0.974
same,normalized growth,"S. cerevisiae deletion strains, locus YOR316C, strain cot1, active compounds read low",0.995
same,normalized growth,"S. cerevisiae deletion strains, locus YPL051W, strain arl3, active compounds read low",0.979
same,normalized growth,"S. cerevisiae deletion strains, locus YPL078C, strain atp4, active compounds read low",0.992
same,normalized growth,"S. cerevisiae deletion strains, locus YPL106C, strain sse1, active compounds read low",0.95
same,normalized growth,"S. cerevisiae deletion strains, locus YPL240C, strain hsp82, active compounds read low",0.99
same,normalized growth,"S. cerevisiae deletion strains, locus YPL241C, strain CIN2, active compounds read low",0.976
same,normalized growth,"S. cerevisiae deletion strains, locus YPL256C, strain CLN2, active compounds read low",1.05
same,normalized growth,"S. cerevisiae deletion strains, locus YPR119W, strain clb2, active compounds read low",0.986
same,normalized growth,"S. cerevisiae deletion strains, locus YPR141C, strain kar3, active compounds read low",0.984
same,normalized growth,"S. cerevisiae deletion strains, locus YPR163C, strain tif3, active compounds read low",0.978
same,normalized growth,"S. cerevisiae deletion strains, locus YPR167C, strain met16, active compounds read low",0.991
same,normalized growth,"S. cerevisiae deletion strains, strain wtn01, active compounds read low",1.03
same,normalized growth,"S. cerevisiae strains, strain wild type, active compounds read low",0.965

# Source: PubChem BioAssay AID1159580 (chemical genetic matrix, 2015)
